The values that follow come from PubChem BioAssay.

Records with an inconclusive call do not appear. Activity calls are given as the source filed them. Cut-off read from the data, not from the text of the source, unless noted: active = inhibition above about 30%; inactive = the rest.

The nature of assay [1]: reducers of endogenous Her2 protein level, primary screen, SKBR3 breast tumor cells, AlphaScreen, ATP viability (AID 461;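 active = Her2 level under about 52% in both replicate screens, with viability over 70% of control, limit read from the data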;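 for Her2 level: lower value means less Her2 protein in the cells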;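 for viability: percent of carrier control wells set as 100% viability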). The settings on record: 18-24 h, measured here: SKBR3 viability, ATP luminescence, at 10 µM. Background: Bead proximity is the source of the signal in Alpha formats.
For assay [2], the target named is Receptor tyrosine-protein kinase erbB-2 (Homo sapiens) (UniProt P04626). The assay is described as above. The settings on record: 18-24 h, at 10 µM, stronger effect = lower value.
Chain of Receptor tyrosine-protein kinase erbB-2 (Homo sapiens) (P04626 whole entry, looked up): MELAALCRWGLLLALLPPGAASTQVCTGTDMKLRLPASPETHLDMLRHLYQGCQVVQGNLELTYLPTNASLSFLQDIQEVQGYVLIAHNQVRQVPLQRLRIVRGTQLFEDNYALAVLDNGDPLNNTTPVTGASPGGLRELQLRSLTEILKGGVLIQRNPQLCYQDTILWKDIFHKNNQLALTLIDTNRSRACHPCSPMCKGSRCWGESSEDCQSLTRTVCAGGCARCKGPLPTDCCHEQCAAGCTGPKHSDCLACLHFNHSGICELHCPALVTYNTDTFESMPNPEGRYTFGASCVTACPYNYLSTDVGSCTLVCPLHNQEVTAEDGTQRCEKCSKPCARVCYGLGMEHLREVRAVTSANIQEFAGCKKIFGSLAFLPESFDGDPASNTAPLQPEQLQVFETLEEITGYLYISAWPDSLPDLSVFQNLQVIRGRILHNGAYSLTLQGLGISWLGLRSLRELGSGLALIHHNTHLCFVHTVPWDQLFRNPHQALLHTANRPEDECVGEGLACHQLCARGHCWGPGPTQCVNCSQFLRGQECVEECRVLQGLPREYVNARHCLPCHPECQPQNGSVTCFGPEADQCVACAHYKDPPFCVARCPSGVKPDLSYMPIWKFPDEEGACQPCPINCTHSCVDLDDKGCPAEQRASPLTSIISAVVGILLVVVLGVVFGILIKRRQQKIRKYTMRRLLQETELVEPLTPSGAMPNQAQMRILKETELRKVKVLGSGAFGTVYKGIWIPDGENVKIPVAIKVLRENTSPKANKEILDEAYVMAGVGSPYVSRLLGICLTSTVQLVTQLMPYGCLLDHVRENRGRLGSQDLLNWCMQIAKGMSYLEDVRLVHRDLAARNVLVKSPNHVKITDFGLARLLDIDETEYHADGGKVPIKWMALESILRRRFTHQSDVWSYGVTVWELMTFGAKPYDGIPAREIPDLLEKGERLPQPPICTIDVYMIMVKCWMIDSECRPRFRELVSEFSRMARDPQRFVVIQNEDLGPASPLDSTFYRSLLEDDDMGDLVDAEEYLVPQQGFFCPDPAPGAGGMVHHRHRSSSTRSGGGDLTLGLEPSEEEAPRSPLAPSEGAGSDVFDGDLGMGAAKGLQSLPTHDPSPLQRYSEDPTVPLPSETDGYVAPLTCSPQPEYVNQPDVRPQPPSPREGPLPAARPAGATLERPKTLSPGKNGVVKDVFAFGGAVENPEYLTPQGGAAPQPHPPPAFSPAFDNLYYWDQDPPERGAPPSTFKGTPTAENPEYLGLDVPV
The nature of assay [3]: SK-BR-3 cell growth inhibitors, pilot screen, 24 h, human (AID 572;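 active = viability at or below 10% of carrier control in both of two separate runs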;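 note: compound exposure lasted between 18 and 24 h rather than exactly 24 h; 100% = carrier-treated control wells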). The settings on record: SK-BR-3 viability, CellTiter-Glo luminescence, at 10 µM, stronger effect = lower value.
Assay [4] is described as follows: HUVEC growth inhibition – cell-based, human, primary screen (AID 575;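 active = viability at or below 30% in both replicate assays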;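 note: 100% = median of untreated cell wells with 0.1% DMSO on each plate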). The settings on record: HUVEC proliferation, CellTiter-Glo luminescence, 72 h; at 10 µM; stronger effect = lower value. For orientation: Cellular ATP, detected with luciferase, serves as a proxy for viable cell number.
Assay [5] in a line: growth inhibitors of H69AR lung tumor, primary screen, human, duplicate replicates (AID 580;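 active = viability at or under a set limit in both replicates, limit being median viability minus 3 SD, cut at about 48% in these data, passing the limit was not always enough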;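 note: 100% = mean luminescence of untreated wells and 0% = no signal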). The following applies: H69AR lung tumor cells viability, ATP luminescence, 72 h; at 10 µM; stronger effect = lower value.
A short description of assay [6]: reversal of MRP1-mediated doxorubicin resistance, pilot screen, H69AR cells, doxorubicin co-treatment (AID 601;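 active = viability loss from added drug above about 55%, and viability with drug at most 40%, in both replicates, limit read from the data, passing the limit was not always enough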). The following applies: CellTiter-Glo, 72 h, at 10 µM; for differential viability (reversal): stronger effect = higher value.
The nature of assay [7]: 384-well plate pilot, post-Golgi transport modulator project, inhibition of yeast transport mutant growth (AID 636; in the data active = inhibition above about 31%). The following applies: absorbance 615 nm, about 18 h, stronger effect = higher value.
A short description of assay [8]: growth suppression of yeast trafficking mutant, preliminary HTS, modulators of trafficking downstream of Golgi apparatus project, 1536-format plate, OD 615 nm (AID 637). The settings on record: yeast transport mutant growth, absorbance 615 nm, 18 h; stronger effect = higher value.
Assay [9] can be described thus: OD615 S. cerevisiae growth inhibition, permissive medium, pilot counter-assay, permissive growth control for S. cerevisiae lifespan shortening project (AID 705;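 active = growth inhibition above 25% in both replicates, a cutoff set 3 SD above the mean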). The following applies: OD615, 24 h, at 10 µM, stronger effect = higher value.
The nature of assay [10]: Restrictive medium S. cerevisiae growth inhibition, OD615, pilot screen of yeast lifespan reduction project, restrictive growth control (AID 706;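 active = growth inhibition above a set limit, 3 SD over mean compound inhibition, in both replicates, cut at about 43% in these data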;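 note: modified DeaD lifespan yeast strain shifted to restrictive glucose medium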). The settings on record: OD615, 48 h, at 10 µM, stronger effect = higher value.
Assay [11] is described as follows: viability gain of MRP-1-high H69AR cells under doxorubicin, pilot screen, MRP-1 activator project, CellTiter-Glo, duplicate (AID 807;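 active = viability increase at or above a cutoff of the median across tested compounds plus 3 SD, cut at about 8.5% in these data, passing the limit was not always enough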;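 note: compound pretreatment 18-22 h then 72 h combined with doxorubicin; 0% = doxorubicin alone and 100% = vehicle without doxorubicin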). The following applies: H69AR viability with doxorubicin, CellTiter-Glo luminescence; at 10 µM; stronger effect = higher value.
Assay [12] in a line: growth suppression of beta-catenin knockout HCT116, pilot screen, human colon tumor cells (AID 823;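 active = cell viability at or below a set limit in both duplicate runs, the limit being the all-compound median minus 4 SD, cut at about 23% in these data, passing the limit was not always enough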;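 note: 0% = wells killed by 20 µM Hyamine and 100% = untreated DMSO cell wells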). The settings on record: CellTiter-Glo, 60 h, at 10 µM, stronger effect = lower value.
The nature of assay [13]: growth suppression of PTEN-deleted HCT116, pilot screen, cell-based, HCT116 clonal line, CellTiter-Glo (AID 824;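 active = viability at or below 27.92% in each of two runs, the all-compound median minus 4 SD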;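 note: 0% = 20 µM Hyamine control and 100% = vehicle cell control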). The settings on record: 60 h, at 10 µM, stronger effect = lower value.
Assay [14] is described as follows: inhibitors of the yeast RAM network, pilot screen, dse1pr::URA3 reporter, 5-FOA selection (AID 869;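 active = inhibition over a set limit, the all-compound mean plus 3 SD, in both replicate runs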;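 note: 0% = DMSO wells with no growth and 100% = 10 µM 1-NA-PP1 with full growth; RAM network block rescues cells from 5-FOA so hits raise OD615 growth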). The settings on record: S. cerevisiae dse1pr::URA3 5-FOA growth, OD615, 2 d; at 10 µM; stronger effect = higher value; strain carries analog-sensitive mutant Cbk1 kinase.
Assay [15] in a line: RAM signaling pathway blockade in yeast – S. cerevisiae, Pdr1DBD-CYC8 efflux-inhibited sensitized strain, primary screen (AID 1298;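 active = RAM network inhibition above 8.4% in each of two replicates, 3 SD over the compound average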;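 note: 0% = DMSO untreated cells without growth and 100% = 10 µM 1-NA-PP1 full growth; higher means more yeast growth rescued from 5-FOA killing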). The following applies: S. cerevisiae cbk1-as DSE1-URA3 strain, 5-FOA growth OD615, 2 d; at 50 µM; stronger effect = higher value.
Where [16] appears, read: H69AR cells + 2 uM doxorubicin, measured here: viability with 2 uM doxorubicin, stronger effect = lower value.
[17] abbreviates: H69AR cells, compound alone cytotoxicity.

Turning to `O=C1CCCCCC1C1(O)C(=O)Nc2ccccc21` (stereo not drawn), the viability is 100% in [1]; 100% (inactive) in assay [3]; 87.9% (inactive) in assay [4]; 95.7% (inactive) in [5]; 94.4% in [6] (setting [16]); 95.7% in [6] (setting [17]). The values for the viability in assay [12] and in assay [13] were 99.7% (inactive) and 95% (inactive), respectively. The Her2 level in assay [2] was 96.5% (inactive). In addition, the differential viability (reversal) in [6] (H69AR cells + 2 uM doxorubicin) is 1.21% (inactive). The inhibition in assay [7] is -4.68% (inactive); in [8] it was -1.67% (inactive); in [14], 1.43% (inactive). Further, the growth inhibition in assay [9] is -0.65% (inactive); in assay [10] it was -10.4% (inactive). In addition, the viability increase in assay [11] was -2.3% (inactive). For the same compound, the RAM network inhibition in assay [15] is 1.29% (inactive).
On to `Cc1cccc(NC(=O)c2ccccc2O)c1C`, for which the viability was 60% in assay [1]; 60% (inactive) in assay [3]; 59.2% (inactive) in [4]; 93.3% (inactive) in [5]; 88.4% in assay [6] (setting [16]); 93.3% in assay [6] (setting [17]). Besides, the viability in assay [12] was 86.5% (inactive); in assay [13], 86.3% (inactive). In addition, the Her2 level in assay [2] was 75.5% (inactive). Further, the differential viability (reversal) in [6] (H69AR cells + 2 uM doxorubicin) was 4.91% (inactive). Also, the inhibition was -5.95% (inactive) in assay [7], -3.61% (inactive) in assay [8] and 1.33% (inactive) in assay [14]. The values for the growth inhibition in assay [9] and in assay [10] were 2.66% (inactive) and 1.19% (inactive), respectively. Moreover, in assay [11], the viability increase was -1.89% (inactive). For the same compound, the RAM network inhibition in assay [15] was 2.03% (inactive).
`CCC(Oc1ccccc1)C(=O)Nc1ccccc1OC` (stereo not drawn): the viability in assay [1] is 86%; in assay [3] it was 86% (inactive); in assay [4], 99.4% (inactive); in [5], 97.4% (inactive); in [6] (setting [16]) it was 84.8%; in [6] (setting [17]), 97.4%. The viability was 90% (inactive) in [12] and 87% (inactive) in [13]. The Her2 level in assay [2] was 72.5% (inactive). Moreover, the differential viability (reversal) in [6] (H69AR cells + 2 uM doxorubicin) is 12.6% (inactive). The inhibition was -6.35% (inactive) in assay [7], 3.61% (inactive) in assay [8] and 1.94% (inactive) in assay [14]. In addition, the figures for the growth inhibition in [9] and in assay [10] were -1.92% (inactive) and 8.91% (inactive), respectively. Moreover, the viability increase in [11] is -3.52% (inactive). Besides, the RAM network inhibition in assay [15] was 5.73% (inactive).
`COC(=O)C(C)Sc1nnc2n(-c3cccc(C)c3)c(=O)c3c4c(sc3n12)CCCC4` (stereo not drawn): the viability was 87.5% in [1]; 87.5% (inactive) in assay [3]; 86.8% (inactive) in assay [4]; 83.1% (inactive) in [5]; 18.4% in [6] (setting [16]); 83.1% in assay [6] (setting [17]). Moreover, the viability in assay [12] was 89.5% (inactive); in [13], 85.5% (inactive). In addition, the Her2 level in assay [2] was 112% (inactive). Further, the differential viability (reversal) in assay [6] (H69AR cells + 2 uM doxorubicin) is 64.7% (active). Also, the inhibition in assay [7] was 2.53% (inactive); in [8], 2% (inactive); in [14] it was 0.06% (inactive). The figures for the growth inhibition in assay [9] and in assay [10] were -9.47% (inactive) and 16.4% (inactive), respectively. In addition, the viability increase in [11] was -1.93% (inactive). Moreover, the RAM network inhibition in assay [15] is 1.84% (inactive).
Take `COCCOC(=O)C1=C(C)OC(N)=C(C#N)C1c1ccc2c(c1)OCO2` (stereo not drawn): the viability in assay [1] was 98%; in [3], 98% (inactive); in assay [4], 93.7% (inactive); in [5] it was 84.8% (inactive); in [6] (setting [16]), 79.8%; in assay [6] (setting [17]), 84.8%. In addition, the viability in assay [12] was 106% (inactive); in assay [13], 105% (inactive). Also, the Her2 level in assay [2] is 91.5% (inactive). For the same compound, the differential viability (reversal) in [6] (H69AR cells + 2 uM doxorubicin) was 4.96% (inactive). Moreover, the values for the inhibition in [7], in assay [8] and in assay [14] were -3.12% (inactive), -7.5% (inactive) and 0.465% (inactive), respectively. For the same compound, the results for the growth inhibition in [9] and in [10] were 2.33% (inactive) and -2.95% (inactive), respectively. In assay [11], the viability increase was -1.47% (inactive). For the same compound, the RAM network inhibition in [15] is 3.07% (inactive).
`COc1ccccc1CNC(=O)C1CCC(CNc2c(N3CCOCC3)c(=O)c2=O)CC1` (stereo not drawn): the viability in assay [1] is 90.5%; in assay [3], 90.5% (inactive); in assay [4] it was 86.7% (inactive); in assay [5], 105% (inactive); in assay [6] (setting [16]), 92.8%; in assay [6] (setting [17]), 105%. The viability in assay [12] was 101% (inactive); in [13], 104% (inactive). Moreover, in assay [2], the Her2 level was 126% (inactive). Also, the differential viability (reversal) in assay [6] (H69AR cells + 2 uM doxorubicin) is 12% (inactive). The inhibition in assay [7] was 1.03% (inactive); in assay [8], 3% (inactive); in assay [14], 1.35% (inactive). Moreover, the growth inhibition in assay [9] is -3.5% (inactive); in [10] it was 8.34% (inactive). The viability increase in assay [11] is 0.11% (inactive). Also, in assay [15], the RAM network inhibition was 3.53% (inactive).
`O=P(O)(CCc1ccccc1)CN1CCCCC1`: the viability in assay [1] is 106%; in [3], 106% (inactive); in [4], 102% (inactive); in assay [5], 95.5% (inactive); in assay [6] (setting [16]), 92%; in [6] (setting [17]), 95.5%. Besides, the figures for the viability in assay [12] and in assay [13] were 102% (inactive) and 98.8% (inactive), respectively. The Her2 level in [2] was 106% (inactive). In assay [6] (H69AR cells + 2 uM doxorubicin), the differential viability (reversal) was 3.43% (inactive). The inhibition was 7.97% (inactive) in [7], -1.97% (inactive) in assay [8] and 2% (inactive) in assay [14]. Besides, the growth inhibition in [9] is -2.51% (inactive); in assay [10] it was -11.9% (inactive). Moreover, in [11], the viability increase is -0.92% (inactive). Besides, the RAM network inhibition in assay [15] was 1.24% (inactive).
On to `O=c1[nH]c(SCc2ccc(F)cc2)nc2c1cnn2-c1ccc(F)cc1`, for which the viability in [1] was 69%; in assay [3] it was 69% (inactive); in assay [4], 70.7% (inactive); in [5], 79.1% (inactive); in [6] (setting [16]), 40.8%; in [6] (setting [17]), 79.1%. The viability in assay [12] is 39.8% (inactive); in assay [13], 51.5% (inactive). Also, in assay [2], the Her2 level is 106% (inactive). Also, the differential viability (reversal) in [6] (H69AR cells + 2 uM doxorubicin) is 38.2% (inactive). In addition, the inhibition in assay [7] is 1.87% (inactive); in assay [8], 12.3% (inactive); in [14], 1.02% (inactive). Further, the figures for the growth inhibition in assay [9] and in assay [10] were -5.11% (inactive) and -7.31% (inactive), respectively. In addition, the viability increase in assay [11] is -6.32% (inactive). Further, the RAM network inhibition in [15] was 4.01% (inactive).
`CC(C)(C)SCCNC(=O)CSc1ccccc1`: the viability is 102% in assay [1]; 102% (inactive) in assay [3]; 93.3% (inactive) in [4]; 101% (inactive) in [5]; 91% in assay [6] (setting [16]); 101% in [6] (setting [17]). Moreover, the results for the viability in assay [12] and in [13] were 107% (inactive) and 98.3% (inactive), respectively. Further, the Her2 level in [2] is 80% (inactive). Further, the differential viability (reversal) in assay [6] (H69AR cells + 2 uM doxorubicin) is 9.85% (inactive). In addition, the inhibition in [7] is -6.22% (inactive); in assay [8], 1.9% (inactive); in assay [14], 0.055% (inactive). For the same compound, the growth inhibition is -0.57% (inactive) in [9] and 9.05% (inactive) in [10]. Also, the viability increase in [11] is -0.61% (inactive). Besides, in assay [15], the RAM network inhibition was 4.54% (inactive).

As a reminder, the viability is a read-out of living cells in per cent, often relative to untreated cells. The inhibition is the relative decrease from the control value, in per cent.
